Results published in PubChem BioAssay AID1159580 (chemical genetic matrix, 2015).
Values joined by “and” are separate entries in the source; they are usually repeats but may differ in a detail not shown here. Equal values may be shown once. About 2,000 (36%) of roughly 5,500 compounds were called active. Another 18% or so got no clear call; they are omitted. Cut-off read from the data, not from the text of the source: active = normalized growth mostly below about 0.91 (no sharp cut-off); inconclusive = no clear call, values can overlap the other calls; inactive = mostly above about 0.92. The list shows a part of the results.

Experiment: chemical genetic growth profiling, strain panel (AID 1159580);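 note: tested at 20 µM; growth read once vehicle control cultures reached saturation at 30 °C; 1 = growth at the plate median or of vehicle wells; lower values mean less growth of the strain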
Details: S. cerevisiae deletion strains, growth OD

Measured: normalized growth

CCCCCCC(C)OC(=O)COc1ccc(Cl)cc1Cl (configuration not stated)
inactive: locus YAL013W, strain DEP1, active compounds read low 0.981 | locus YAL021C, strain ccr4, active compounds read low 0.991 | locus YAL026C, strain drs2, active compounds read low 0.993 | locus YAL030W, strain snc1, active compounds read low 0.99 | locus YBL061C, strain skt5, active compounds read low 0.996 | locus YBR009C, strain hhf1, active compounds read low 0.985 | locus YBR021W, strain FUR4, active compounds read low 1 | locus YBR023C, strain chs3, active compounds read low 0.99 | locus YBR171W, strain sec66, active compounds read low 0.99 | locus YBR229C, strain ROT2, active compounds read low 0.996 | locus YBR231C, strain swc5, active compounds read low 0.984 | locus YBR279W, strain paf1, active compounds read low 0.994 | locus YCL011C, strain gbp2, active compounds read low 0.987 | locus YCL016C, strain dcc1, active compounds read low 0.988 | locus YCL029C, strain bik1, active compounds read low 1 | locus YCL061C, strain MRC1, active compounds read low 0.993 | locus YCL069W, strain vba3, active compounds read low 0.992 | locus YCR088W, strain abp1, active compounds read low 0.996 | locus YDL005C, strain med2, active compounds read low 0.996 | locus YDL035C, strain GPR1, active compounds read low 0.955 | locus YDL040C, strain nat1, active compounds read low 0.985 | locus YDL074C, strain BRE1, active compounds read low 0.968 | locus YDL101C, strain DUN1, active compounds read low 0.985 | locus YDL134C, strain PPH21, active compounds read low 1 | locus YDL185W, strain tfp1, active compounds read low 1.01 | locus YDL192W, strain arf1, active compounds read low 1 | locus YDR001C, strain nth1, active compounds read low 0.99 | locus YDR069C, strain doa4, active compounds read low 0.97 | locus YDR101C, strain arx1, active compounds read low 0.996 | locus YDR137W, strain rgp1, active compounds read low 0.987 | locus YDR150W, strain NUM1, active compounds read low 1.01 | locus YDR159W, strain sac3, active compounds read low 0.992 | locus YDR162C, strain NBP2, active compounds read low 0.939 | locus YDR195W, strain ref2 0.957 | locus YDR297W, strain sur2, active compounds read low 0.988 | locus YDR318W, strain mcm21, active compounds read low 1 | locus YDR334W, strain swr1, active compounds read low 0.988 | locus YDR335W, strain msn5, active compounds read low 0.994 | locus YDR388W, active compounds read low 1 | locus YDR392W, strain spt3, active compounds read low 0.997 | locus YDR502C, strain sam2, active compounds read low 1 | locus YEL003W, strain gim4, active compounds read low 0.988 | locus YEL037C, strain rad23, active compounds read low 0.995 | locus YEL061C, strain CIN8 (second series), active compounds read low 0.988 | locus YEL061C, strain CIN8, active compounds read low 0.986 | locus YER015W, strain faa2, active compounds read low 0.991 | locus YER016W, strain bim1, active compounds read low 0.99 | locus YER110C, active compounds read low 1 | locus YER111C, strain swi4, active compounds read low 1 | locus YER155C, strain BEM2 (second series), active compounds read low 0.989 | locus YER155C, strain BEM2, active compounds read low 0.976 | locus YER167W, strain BCK2, active compounds read low 0.986 | locus YFR010W, strain ubp6, active compounds read low 0.992 | locus YGL078C, strain dbp3, active compounds read low 0.996 | locus YGL086W, strain mad1, active compounds read low 0.997 | locus YGL167C, strain pmr1, active compounds read low 0.993 | locus YGL173C, strain kem1, active compounds read low 0.989 | locus YGL227W, strain vid30, active compounds read low 0.979 | locus YGL240W, strain doc1, active compounds read low 1 | locus YGL248W, strain PDE1, active compounds read low 0.991 | locus YGL253W, strain hxk2, active compounds read low 0.987 | locus YGR078C, strain PAC10, active compounds read low 0.988 | locus YGR135W, strain pre9, active compounds read low 1.01 | locus YGR229C, strain SMI1, active compounds read low 0.891 | locus YGR252W, strain gcn5, active compounds read low 1 | locus YHR013C, strain ard1, active compounds read low 0.988 | locus YHR027C, strain rpn1, active compounds read low 0.996 | locus YHR030C, strain SLT2, active compounds read low 0.974 and 1.03 | locus YHR079C, strain IRE1 (second series), active compounds read low 0.997 | locus YHR079C, strain IRE1, active compounds read low 1.02 | locus YHR094C, strain hxt1, active compounds read low 0.998 | locus YHR129C, strain ARP1, active compounds read low 0.977 | locus YHR142W, strain chs7, active compounds read low 0.988 | locus YHR200W, strain rpn10, active compounds read low 0.993 | locus YIL066C, strain RNR3, active compounds read low 0.963 | locus YIL073C, strain SPO22, active compounds read low 0.957 | locus YIL125W, strain kgd1, active compounds read low 0.996 | locus YIR030C, strain dcg1, active compounds read low 0.996 | locus YJL092W, strain hpr5, active compounds read low 0.994 | locus YJL095W, strain BCK1 (second series), active compounds read low 0.983 | locus YJL095W, strain BCK1, active compounds read low 0.94 and 1.03 | locus YJL115W, strain asf1, active compounds read low 0.989 | locus YJL129C, strain trk1, active compounds read low 0.953 | locus YJL134W, strain LCB3, active compounds read low 0.98 | locus YJL154C, strain vps35, active compounds read low 0.994 | locus YJL164C, strain tpk1, active compounds read low 0.969 | locus YJL166W, strain qcr8, active compounds read low 0.989 | locus YJL168C, strain set2, active compounds read low 1 | locus YJL187C, strain SWE1 (second series), active compounds read low 0.998 | locus YJL187C, strain SWE1, active compounds read low 0.992 | locus YJR043C, strain POL32, active compounds read low 0.969 | locus YJR066W, strain TOR1, active compounds read low 0.949
